# Source: the supplement of paper PMC6555819
# Key:
# Assay in all cases: PBM binding z-score (relative to random genomic background probes); higher = stronger binding; sequences stand for … in GC…GCGATTGACAGCGTAGAATGAAGG
# [1] = system: FXR:RXRa (NR concentration 270 nM, RXRa partner concentration 90 nM)
# In short: (§1)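 Custom Agilent 4×180K protein-binding microarrays carried double-stranded probes. Their 34-nt variable regions held direct-repeat seeds, single-nucleotide variants, half-site ablations and random human genomic background sequences. Arrays were incubated 1 h with ligand-free nuclear receptor dimers in PBS pH 7.4, 2% milk, 0.02% Triton X-100, 1 mM DTT, 0.2 mg/mL BSA and 0.4 mg/ml salmon testes DNA. Antibodies against each partner (one per run) detected binding, and scanned fluorescence was regression-normalized. Binding z-scores use random background probes as reference.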
# [2] = system: LXRa:RXRa (NR concentration 270 nM, RXRa partner concentration 90 nM)
# In short: as §1
# [3] = system: LXRa homodimer (NR concentration 270 nM)
# In short: as §1
# [4] = system: LXRb:RXRa (NR concentration 270 nM, RXRa partner concentration 90 nM)
# In short: as §1
# [5] = system: LXRb homodimer (NR concentration 270 nM)
# In short: as §1
# [6] = system: PPARa:RXRa (NR concentration 270 nM, RXRa partner concentration 90 nM)
# In short: as §1
# [7] = system: PPARg:RXRa (NR concentration 180 nM, RXRa partner concentration 90 nM)
# In short: as §1
# [8] = system: PPARg:RXRa 270nM:90nM, anti-RXR (NR concentration 270 nM, RXRa partner concentration 90 nM)
# In short: as §1
# [9] = system: PPARg:RXRa 30nM:10nM, anti-RXR (NR concentration 30 nM, RXRa partner concentration 10 nM)
# In short: as §1
# [10] = system: PPARg:RXRa 90nM:30nM, anti-RXR (NR concentration 90 nM, RXRa partner concentration 30 nM)
# In short: as §1
# [11] = system: PPARg:RXRa DBDmut IVT, anti-RXR (DBD mutation: RXRa K156A/R161A, NR concentration 270 nM, RXRa partner concentration 90 nM)
# In short: as §1
# [12] = system: PPARg:RXRa IVT, anti-PPARg (NR concentration 270 nM, RXRa partner concentration 90 nM)
# In short: as §1
# [13] = system: PPARg DBDmut:RXRa IVT, anti-PPARg (DBD mutation: PPARg1 K132A/R137A, NR concentration 270 nM, RXRa partner concentration 90 nM)
# In short: as §1
# [14] = system: PPARg DBDmut IVT, anti-PPARg (DBD mutation: PPARg1 K132A/R137A, NR concentration 270 nM)
# In short: as §1
# [15] = system: PPARg homodimer (NR concentration 180 nM)
# In short: as §1
# [16] = system: PXR:RXRa (NR concentration 270 nM, RXRa partner concentration 90 nM)
# In short: as §1
# [17] = system: PXR homodimer (NR concentration 270 nM)
# In short: as §1
# [18] = system: RARa:RXR (NR concentration 270 nM, RXRa partner concentration 90 nM)
# In short: as §1
# [19] = system: RARa homodimer (NR concentration 270 nM)
# In short: as §1
# [20] = system: RARb:RXRa (NR concentration 270 nM, RXRa partner concentration 90 nM)
# In short: as §1
Sequence,PBM binding z-score [1],PBM binding z-score [2],PBM binding z-score [3],PBM binding z-score [4],PBM binding z-score [5],PBM binding z-score [6],PBM binding z-score [7],PBM binding z-score [8],PBM binding z-score [9],PBM binding z-score [10],PBM binding z-score [11],PBM binding z-score [12],PBM binding z-score [13],PBM binding z-score [14],PBM binding z-score [15],PBM binding z-score [16],PBM binding z-score [17],PBM binding z-score [18],PBM binding z-score [19],PBM binding z-score [20]
ACTTACGGGTCAACTAGGTTATAGCACGCGTATA,6.74,4.89,0.702,4.49,0.758,5.8,6.09,5.5,2.25,4.51,3.88,4.98,1.29,1.61,2.6,4.26,0.766,4.91,1.54,4.36
CCTAGTTGGACAGGAGGTCACACACCGGATATGA,3.17,3.27,1.86,3.19,0.666,4.11,2.52,2.96,0.938,2.35,0.493,2.64,0.73,0.338,3.06,4.13,1.32,4.3,1.71,3.23
TCAGACAGGTAAAGGTAACTCAGGTACGCAGTCG,1.07,3.02,0.16,1.79,0.229,1.48,1.11,2.56,4.03,3.14,2.37,0.745,0.618,0.192,0.82,0.892,0.37,1.35,0.782,0.904
AGTCAAAGTTAATCTAGGTAACGTAAGATATGCT,0.59,0.213,-0.267,-0.245,-0.44,1.29,1.78,1.41,0.619,0.829,2.39,4.39,1.49,1.19,-0.261,-0.201,0.136,0.155,0.301,0.39
CCGACTAGGTTATGGGGCATTCAGGCAACGGTGA,0.258,0.306,0.00117,0.464,-0.646,1.81,3.22,4.17,1.77,3.95,3.02,3.3,-0.895,-0.581,1.05,-0.0889,-0.0769,0.303,-0.167,0.869
ATCTCTAGGTAACATGTTCAGTGAAAGAGAGGAC,0.248,0.254,-0.139,0.402,0.902,0.519,1.15,1.25,0.432,1.07,3.39,2.6,1.47,1.39,-0.116,0.0539,-0.0105,0.322,-0.388,0.433
ATCGAAAGGTCGACGAGGTTAGTATACACCGTTT,4.41,3.75,0.309,3.11,0.782,4.33,2.6,3.04,0.863,2.24,0.568,1.88,1.2,0.625,1.24,4.03,2.16,3.97,0.691,3.86
ATCGAAAGGTCGCCGAGGTGAGTATACACCGTTT,5.1,3.88,0.0507,3.11,0.601,5.12,3.84,4.39,1.55,2.85,0.699,2.7,1.2,0.615,1.79,3.34,0.6,4.03,0.336,4.25
CTACCAAGGTGAGCAAGGTCGTTGATTACTATTC,0.474,0.615,-0.2,0.949,-0.778,1.59,0.312,0.556,-0.319,-0.252,1.33,1.62,-0.318,-0.00619,0.031,1.79,0.655,1.44,-0.327,1.64
CAAACTAGGTCACAGAGGTCAAAGTACGTGCGTA,7.52,6.76,7.47,6.46,2.46,6.64,10.3,8.39,6.94,8.5,8.25,9.23,3.28,3.36,6.01,7.09,11.9,7.54,2.98,5.38
CGTCCCAGGTCAAAGGTCAGTGAAGAGATGACGG,7.79,6.36,2.98,6.02,0.888,7.24,10.8,9.06,8.62,9.26,2.95,5.97,0.207,0.538,3.77,6.8,1.05,8.49,1.64,5.7
TCTATTAGTTGCTTAGGGCAACCGAAACAGCGGA,0.577,0.582,0.0862,0.602,0.556,0.886,-0.0516,1.87,3.56,2.88,2.15,0.552,0.453,1.28,0.448,0.524,0.123,0.386,0.367,0.946
CCTTACGGGTCACGAGGTTATATCACGACGAGCG,7.05,4.73,0.668,4.12,-0.0743,6.05,7.17,6.76,3.62,5.46,4.44,5.64,1.38,0.342,2.85,4.59,0.517,5.8,0.866,4.5
ATCTCTATGTAAAAGTTCAGTGAATCCCGAGGAT,0.48,1.17,1.3,0.915,0.829,2.49,3.27,4.6,3.31,4.95,-0.373,1.21,1.18,0.786,1.41,1.78,1.21,1.08,0.424,2.23
TCTAGTTGGTCAAAGGTCACAAACTCGAAATGCG,4.94,5.27,3.15,5.16,1.49,6.4,10.9,9.72,9.69,10.3,3.16,5.98,1.2,1.06,3.78,5.56,1.54,6.79,3.07,4.77
TTAACAAGGTGAAGGTCGTTGATCCCTCTGTAGA,2.23,1.78,-0.258,1.35,-0.562,2.91,2.42,3.09,1.5,2.65,2.79,3.4,0.419,0.266,0.4,1.35,0.014,1.82,-0.625,2.03
CGAACTAGGTCATCCAGGCCAGTGAATACATTGA,4.42,2.58,0.198,1.84,-0.0916,4.97,7.7,6.3,3.77,5.63,7.88,8.53,3.15,2.65,2.08,1.61,0.572,2.4,0.167,3.91
CGAACGAGTGCATGAGTTGATAGCAAATGCCGAT,-0.259,-0.143,-0.369,-0.0215,-0.861,0.127,0.68,0.262,-0.00177,-0.142,-0.266,-0.442,-0.401,0.0555,-0.0589,0.62,0.717,0.133,-0.713,0.209
